This is an account of results in PubChem BioAssay (NCATS).

Common to all, as to test: qHTS profiling for inhibitors of Plasmodium falciparum proliferation (AID 504749); also: nearly all actives have a fitted effect of over 60% in size
Conditions in all cases: P. falciparum in erythrocytes, SYBR Green DNA, 72 h; series mostly up to 28.7 µM

The test system of one test is CP201. Put shortly:
(§1)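 Infected RBCs, 0.3% parasitemia/2.5% Hct final; cpd 72 h, 37 C, 5% CO2; lysis buffer with saponin/triton/SYBR Green I, o/n RT dark; FI 485/535; norm. to artemisinin (0.29 uM) and DMSO.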

The test system of the next test is CP203. In outline:
as §1

The next test relates to CP211. In outline:
as §1

The test system of the next test is CP215. In outline: as §1
The subject of a further test is CP217. Put shortly: as §1
Another test concerns CP237. In outline:
as §1

A further test deals with CP238. In outline:
as §1

A further test deals with CP247. In outline:
as §1

The subject of another test is CP250. In outline: as §1
For another test, the system named is CP252. Put shortly:
as §1

Results filed as inconclusive are left out. Calls of active or inactive are those of the source. Calls follow the shape of the dose curve; as a rule, active = well fitted inhibition curve with a large enough effect; inconclusive = small, poorly fitted or top-dose-only effect; inactive = flat fitted curve, though single readings scatter.
Potency is read from the fitted curve at half-maximal effect.

Turning to `CC(C)(Oc1ccc(CCNC(=O)c2ccc(Cl)cc2)cc1)C(=O)O`, the Potency result in the test with CP201, in the test with CP203, with CP211, with CP215, with CP217 and with CP237 was “inactive” in each case. In addition, the Potency entry in the test with CP238, with CP247, in the test with CP250 and with CP252 was “inactive” each time.

For the molecule `C[N+](C)(C)CCOC(=O)CCC(=O)OCC[N+](C)(C)C`, the Potency result in the test on CP201, with CP203, with CP211, in the test with CP215, in the test on CP217 and with CP237 was “inactive” in each case. Further, the Potency entry in the test with CP238, with CP247, with CP250 and with CP252 was “inactive” each time.

Turning to `COC(=O)C1=C(C)NC(C)=C(C(=O)OC(C)(C)CN(C)CCC(c2ccccc2)c2ccccc2)C1c1cccc([N+](=O)[O-])c1` (stereo not given), the Potency with CP201 is 6.01 µM (active); with CP203, 4.26 µM (active); with CP211, 4.78 µM (active); with CP215 it was 4.78 µM (active); in the test on CP217 it was 3.16 µM (active); with CP237, 2.51 µM (active). In addition, the Potency is 3.98 µM (active) with CP238, 3.16 µM (active) in the test on CP247, 3.55 µM (active) in the test with CP250 and 3.55 µM (active) with CP252.

On to `CC(=O)OCC1=C(C(=O)O)N2C(=O)[C@@H](NC(=O)Cc3cccs3)[C@H]2SC1`, for which the Potency entry with CP201, in the test on CP203, in the test with CP211, in the test on CP215, in the test on CP217 and in the test on CP237 was “inactive” each time. The Potency result in the test with CP238, in the test with CP247, in the test on CP250 and in the test on CP252 was “inactive” in each case.

Regarding `CN1CCN(CC(=O)N2c3ccccc3C(=O)Nc3cccnc32)CC1`, the Potency entry with CP201, in the test on CP203, in the test with CP211, with CP215, in the test on CP217 and in the test with CP237 was “inactive” throughout. Also, the Potency entry with CP238, in the test on CP247, in the test on CP250 and in the test with CP252 was “inactive” throughout.

As to `NS(=O)(=O)c1cc2c(cc1Cl)NC(C1CC3C=CC1C3)NS2(=O)=O` (stereo not given), the Potency entry in the test on CP201, in the test on CP203, in the test with CP211, in the test on CP215, in the test on CP217 and in the test with CP237 was “inactive” throughout. Also, the Potency entry with CP238, in the test with CP247, in the test on CP250 and in the test on CP252 was “inactive” throughout.

Regarding `CCn1cc(C(=O)O)c(=O)c2cc3c(cc21)OCO3`, the Potency result in the test on CP201, in the test on CP203, with CP211, in the test with CP215, in the test on CP217 and in the test with CP237 was “inactive” in each case. For the same molecule, the Potency result in the test with CP238, in the test on CP247, in the test with CP250 and in the test on CP252 was “inactive” each time.

In the case of `NC(=O)c1ncn([C@@H]2O[C@H](CO)[C@@H](O)[C@H]2O)c1O`, the Potency result in the test on CP201, in the test with CP203, in the test on CP211, in the test with CP215, in the test with CP217 and in the test on CP237 was “inactive” each time. Further, the Potency result in the test on CP238, in the test on CP247, in the test on CP250 and with CP252 was “inactive” each time.

Consider `CCOC(=O)c1cnc2c(cnn2CC)c1NN=C(C)C`, for which the Potency result in the test with CP201, in the test on CP203, in the test with CP211, in the test on CP215, in the test on CP217 and in the test with CP237 was “inactive” each time. Further, the Potency entry with CP238, in the test on CP247, in the test on CP250 and with CP252 was “inactive” in each case.

Turning to `Brc1c(NC2=NCCN2)ccc2nccnc12`, the Potency result in the test on CP201, in the test with CP203, in the test with CP211, with CP215, in the test with CP217 and with CP237 was “inactive” each time. In addition, the Potency entry with CP238, with CP247, in the test with CP250 and in the test on CP252 was “inactive” each time.

Turning to `CCCCNC(=O)NS(=O)(=O)c1ccc(C)cc1`, the Potency entry with CP201, in the test with CP203, in the test on CP211, in the test with CP215, with CP217 and in the test on CP237 was “inactive” each time. Moreover, the Potency result in the test with CP238, with CP247, in the test with CP250 and with CP252 was “inactive” throughout.

Turning to `CCCCNc1c(C(=O)OCC)c(C)nc2c1cnn2CC`, the Potency entry with CP201, in the test with CP203, in the test with CP211, in the test on CP215, with CP217 and with CP237 was “inactive” each time. For the same molecule, the Potency entry in the test with CP238, in the test on CP247, with CP250 and in the test with CP252 was “inactive” in each case.

For the molecule `CCN(CC)CCNC(=O)c1ccc(NC(C)=O)cc1`, the Potency entry in the test with CP201, in the test on CP203, in the test with CP211, with CP215, in the test on CP217 and in the test on CP237 was “inactive” in each case. In addition, the Potency entry in the test on CP238, with CP247, with CP250 and in the test with CP252 was “inactive” in each case.

On to `CN1CCN(C2=Nc3ccccc3Oc3ccc(Cl)cc32)CC1`, for which the Potency result in the test on CP201, in the test with CP203, in the test on CP211, with CP215, in the test with CP217 and with CP237 was “inactive” in each case. Further, the Potency entry with CP238, in the test with CP247, in the test with CP250 and in the test on CP252 was “inactive” throughout.

As to `FC(F)(F)c1ccccc1-n1ccnc1`, the Potency entry in the test with CP201, in the test on CP203, with CP211, in the test with CP215, in the test with CP217 and in the test with CP237 was “inactive” in each case. Also, the Potency result in the test on CP238, in the test on CP247, in the test on CP250 and with CP252 was “inactive” each time.

Take `CCNC(=O)N1CCN(CCCC(c2ccc(F)cc2)c2ccc(F)cc2)CC1`: the Potency is 7.57 µM (active) in the test with CP201; 6.75 µM (active) in the test with CP203; 5.36 µM (active) in the test with CP211; 4.26 µM (active) in the test with CP215; 1.12 µM (active) with CP217; 2.51 µM (active) in the test on CP237. Moreover, the Potency in the test with CP238 was 3.16 µM (active); with CP247, 1 µM (active); in the test with CP250 it was 1 µM (active); with CP252, 3.98 µM (active).

`Nc1c2c(nc3ccccc13)CCCC2O` (stereo not given): the Potency entry in the test on CP201, with CP203, with CP211, in the test with CP215, in the test with CP217 and with CP237 was “inactive” each time. Moreover, the Potency entry in the test on CP238, in the test on CP247, in the test with CP250 and with CP252 was “inactive” in each case.

`CC(=O)Nc1nnc(S(N)(=O)=O)s1`: the Potency entry in the test on CP201, with CP203, in the test with CP211, in the test with CP215, in the test on CP217 and in the test with CP237 was “inactive” throughout. The Potency entry in the test with CP238, in the test on CP247, with CP250 and with CP252 was “inactive” in each case.

Take `O=C(O)CN(CCN(CC(=O)O)CC(=O)O)CCN(CC(=O)O)CC(=O)O`: the Potency entry with CP201, in the test with CP203, in the test with CP211, in the test on CP215, in the test with CP217 and in the test on CP237 was “inactive” throughout. Moreover, the Potency result in the test on CP238, with CP247, in the test on CP250 and in the test with CP252 was “inactive” each time.

`Cc1nc2c([nH]1)c(=O)n(C)c(=O)n2Cc1ccco1`: the Potency result in the test with CP201, in the test with CP203, in the test on CP211, in the test with CP215, in the test on CP217 and in the test on CP237 was “inactive” in each case. For the same molecule, the Potency entry with CP238, with CP247, in the test with CP250 and with CP252 was “inactive” each time.
